Data reported in ChEMBL document CHEMBL4513216, “Probing the Open Global Health Chemical Diversity Library for Multistage-Active Starting Points for Next-Generation Antimalarials” (ACS Infect Dis, 2020).
Out of some 68,000 compounds screened, about 2,700 (4%) showed an effect of 50% or more. The full list was thinned out, with strong results kept by preference.

system: Plasmodium berghei; test: Screen against P. berghei liver stage (PbLuc), transformed with Luciferase, at 2uM; type: functional, HepG2; conditions: tested at 2 uM

SMILES | INHIBITION
CC(C(=O)N(C)C)N1CCCN(C(=O)Oc2ccccc2)CC1 (stereo not given) | 10.43%
O=C(CN1CCCCC1)Nc1cc(C(F)(F)F)ccc1-n1cccc1 | 18.54%
Cn1c(N)nnc1SCC1OCCc2ccccc21 (stereo not given) | 18.52%
CCN1CCN(C(=O)c2nc(C)n(-c3ccccc3Cl)n2)CC1 | -18.67%
CCc1sc(-c2nnc(CNCCn3cccn3)o2)cc1C | -19.27%
Cn1cc(N2C(=O)CC[C@@H]3[C@H]2CCN3CCc2ccccc2)cn1 | -18.2%
COc1ccc(OCCN(C)CCCn2cnc3c(N)ncnc32)cc1 | 36.29%
CCN(Cc1ccco1)C(=O)NCc1nnc2n1CCC2 | 11.78%
CCOCc1cncc2c1CCN(S(=O)(=O)c1ccccc1)C2 | -18.7%
Cc1cc(C(=O)N2C[C@@H]3C(CN(C)CCCn4cccn4)[C@@H]3C2)c(C)o1 (stereo not given in full) | -6.53%
CN(CC(=O)N(CCC#N)c1ccccc1)C1CCc2ccccc21 (stereo not given) | -25.33%
Cc1nn(C)cc1C(=O)N1CCC(CSc2ccccc2)C1 (stereo not given) | 3.22%
Cc1nc(-c2cc(Cl)c3c(c2)CC(CN)O3)c[nH]1 (stereo not given) | 74.44%
CCS(=O)(=O)Cc1nc(-c2cnn3c(C)cc(C)nc23)no1 | -9.94%
COC(=O)c1cccc(S(=O)(=O)NC(=O)CC2CCCC2)c1 | -30.66%
Cc1ccccc1CNc1ccccc1OCC(=O)N1CCOCC1 | -64.94%
Cc1cc(C)cc(C(C)NCc2nnc(C)s2)c1 (stereo not given) | 38.67%
COc1cccn(CC(=O)N(C)CCC2CCOCC2)c1=O | 69.67%
CC(C)(C)c1n[nH]cc1CNC1CCC(O)CC1 (stereo not given) | -57.67%
COc1ccccc1CN1CC[C@H]2C[C@@H](C(=O)N3CCCC3)O[C@H]2C1 | 52.4%
O=C(c1ccc(-c2nc[nH]n2)cc1)N1CCOC(C(F)(F)F)C1 (stereo not given) | 50.91%
Cn1cc(CN2CCc3ncnc(N4CCOCC4)c3CC2)cn1 | -15.83%
Cc1nc(CN(C)C2CCN(CCCc3ccccc3)C2)no1 (stereo not given) | 16.25%
CCCc1nc(CN(CC)Cc2ccc(S(C)(=O)=O)cc2)no1 | -5.31%
CCOc1cc(CN(C)CCC#N)ccc1OC(F)F | 14.17%
Cc1csc(N2CCCN(C(=O)c3c(C)noc3C)CC2)n1 | 24.65%
NC(=O)c1cccc(CN2CCc3c(ncn3C3CC3)C2)c1 | 11.95%

SMILES | INHIBITION
COC(=O)[C@@H]1Cc2ncn(C)c2CN1S(=O)(=O)c1cccs1 | 51.81%
CSCCC(NC(N)=O)C(=O)Nc1ccc(-n2cccn2)nc1 (stereo not given) | -0.41%
CCC(=O)N1CCCC1c1nccnc1Nc1nc(C)cc(C)n1 (stereo not given) | 44.72%
COCC(=O)N1CCCC(c2csc(NC(C)=O)n2)C1 (stereo not given) | 15.73%
COCC1CN(C(=O)CC2Cc3ccccc3C2)Cc2c1cnn2C (stereo not given) | 56.25%
COc1ccc(-c2cc(C3CCOC3)c(C#N)c(N)n2)cn1 (stereo not given) | 7.64%
CSc1c(CC(=O)O)n(C)c2ccccc12 | -18.52%
Cc1ccc(C(=O)N(C)Cc2cscn2)c(=O)[nH]1 | 44.39%
O=C(O)c1sccc1Oc1ccc(NC(=O)C2CC2)cc1 | 19.62%
Cc1ccc(OCC2CCCN(C(=O)CN3CCOCC3)C2)cc1 (stereo not given) | 38.67%
COCCN1CCCC1c1ccnc(-c2ccccc2)n1 (stereo not given) | 14.3%
CCn1c(CC2CCN(C(=O)c3cc(C(C)C)nn3C)CC2)n[nH]c1=O | 32.26%
CCOCC(=O)N1C[C@@H](NC(C)=O)[C@H](c2ccc(OC)cc2)C1 | 20.15%
COc1ccc(OC)c(CNCc2ccnc(N3CCOCC3)c2)c1 | -28.39%
Cc1cnn(CCC(=O)N2CCCN(c3ncccc3C#N)CC2)c1 | -2.7%
COC1CCN(C(=O)c2ccccc2NCc2cccnc2)CC1 | 54.77%
CCc1noc(CN(Cc2cccs2)C2CC2)n1 | 7.85%
COc1ccc(OC)c(C2c3c(n[nH]c3C)N=C3COC(=O)C32)c1 (stereo not given) | 26.14%
Cc1cnc2[nH]c(C(F)(F)F)c(CN3CCCC(CO)C3)c2c1 (stereo not given) | 18.87%
Cc1ccsc1C(=O)N1CCCN(Cc2cscn2)CC1 | 29.12%
COc1ccc2c(c1)CCCC2CC(=O)O (stereo not given) | -36.72%
COc1ccccc1OC1(C(=O)O)CCN(c2nccnc2C)CC1 | 1.34%
CCN(CC)C(=O)[C@@H]1C[C@@H](n2cc(-c3cccc(OC)c3)nn2)CN1 | 57.75%
CC(C)c1nccn1C1CCCN(C(=O)c2ccc3c(c2)COC3)C1 (stereo not given) | 54.28%
CCn1c(Cn2cncn2)nnc1C1CCN(CC2[C@H]3CNC[C@@H]23)CC1 (stereo not given in full) | -11.68%
O=C(NCC1(O)CCSC1)c1ccoc1 (stereo not given) | 22.4%
Cn1ccc(CN2CCCC23CCN(Cc2cccc(F)c2)CC3)n1 | 1.81%

SMILES | INHIBITION
OC(CNCCn1cccn1)c1ccc(C(F)(F)F)cc1 (stereo not given) | -33.92%
c1c(CN2CCCCC2)nc2n1CCNC2 | 60%
CN1C(=O)c2ccc(C(=O)N(Cc3cnn(C)c3)C3CC3)cc2C1=O | 21.14%
CCN(Cc1nnnn1C1CC1)c1cc(C)ccc1C | 55.43%
CCOc1ccccc1OC1CCN(C(=O)c2csnn2)CC1 | 19.71%
Cc1cc(N2CCC(N(C)C(=O)c3sccc3C)CC2)nc(C)n1 | -82.24%
O=C1CCNc2ncc(-c3ccccc3Cl)cc2CN1C1CC1 | 18.48%
O=C(N[C@]12CC1CN(C(=O)c1ccco1)C2)c1ccoc1 (stereo not given in full) | 14.47%
CC(Nc1cccc2c1OCCO2)C(=O)Nc1cccc(C#N)c1 (stereo not given) | 17.64%
CC(C)c1nc(C(=O)N2C[C@H](C(C)C)[C@@H](N)C2)cs1 | 58.69%
Cn1cnnc1C1CCCN(C(=O)c2cc(Cl)c3c(c2)OCO3)C1 (stereo not given) | 3.9%
CCn1cc(NC(=O)NCC(C)N(C)C)cn1 (stereo not given) | -3.58%
COc1cnc(N2C[C@H](CO)C[C@H](CN3CCOCC3)C2)nc1 | -3.87%
N#CC1(C(=O)N2CCN(Cc3cscn3)CC2)CCCC1 | 34.83%
CS(=O)(=O)Cc1nc(CN2CCOc3ccccc3C2)cs1 | 33.9%
CCc1ccc2c(c1)C(CCNC(=O)CSC(F)(F)F)C(=O)N2 (stereo not given) | 26.51%
CCc1nc(N2CCCN(c3ncccn3)CC2)c2cnn(C)c2n1 | 29.53%
CCNC(=O)N(C)C(c1ccccc1)c1ccccn1 (stereo not given) | -18.26%
O=C(Cn1cc(-n2cccc2)cn1)NCC1CCC1 | -28.99%
Cc1ncc(CN(Cc2ccccn2)Cc2ccccc2Cl)n1C | -6.19%
Cc1nnc(CN(C)C2CCCN(Cc3noc(C4CC4)n3)C2)o1 (stereo not given) | 62.13%
O=C(NCC1Cn2nnc(-c3ccncc3)c2CO1)c1ccsc1 (stereo not given) | 31.96%
Cc1c(NC(=O)c2cnc[nH]2)cccc1C(=O)NC(C)(C)C | 5.41%
O=C(C1CCCCC1)N1CCC2(COc3ncccc3S(=O)(=O)N2)C1 (stereo not given) | -15.49%
O=C(C1CCCC1)N1C[C@@H]2CCN(c3cccnc3)C[C@@H]2C1 | -3.25%
Cc1nc(CN2CCCC2Cn2cncn2)no1 (stereo not given) | -21.93%
COC(=O)[C@@H]1Cc2ncn(C)c2CN1S(=O)(=O)c1ccc(Cl)cc1 | 57.85%

SMILES | INHIBITION
CO[C@@H]1CCN(S(=O)(=O)c2cccs2)[C@H]1Cc1cccnc1 | 30.39%
O=C(NCc1cc[nH]n1)N1CCCCC(N2CCCC2)C1 (stereo not given) | 8.37%
O=C(c1cnccn1)N1CCN2C[C@H](OCc3ccccc3F)C[C@H]2C1 | -6.88%
NC(=O)c1cc2c(nc1CC1CCCCO1)CCC2 (stereo not given) | 38.83%
COc1cc(O)ccc1CN1CCN(C2CCc3ccccc3C2)CC1 (stereo not given) | 31.9%
CCc1ccc(C2CC(=O)Nc3c2c(=O)n(C)c2ncnn32)cc1 (stereo not given) | 56.21%
Cc1ccc(CN2CCCC3(CCCCN3S(C)(=O)=O)C2)s1 (stereo not given) | -40.37%
CN(C)Cc1cn(-c2ccccc2C(=O)NCC2CCCCN2C)cn1 (stereo not given) | 87.38%
CSCC(=O)N1CCOC(c2nc(C(C)(C)C)n[nH]2)C1 (stereo not given) | -17.77%
CCc1nc(CC2CN(c3ncnc4sc(C)c(C)c34)CCO2)no1 (stereo not given) | -7.81%
COCCN1C[C@H]2[C@@H](C1)N(C(=O)COc1ccccc1)CC[C@H]2OC | -75.33%
Cc1cc(O)cc(=O)n1CCCC(=O)Nc1n[nH]c2cc(Br)ccc12 | -14.65%
O=C(Nc1nc(-c2ccccc2)ns1)N1CCN(C(=O)C2CC2)CC1 | 7.3%
Cn1cc(NC(=O)c2cc3c(s2)CCCC3)cn1 | -56.09%
Cc1cnc(CN(Cc2ccc(Cl)s2)C2CCN(C)C2)o1 (stereo not given) | 14.83%
O=C(C1CCCCC1)N1C[C@@H]2CCNC[C@@H]21 | 63.89%
CCc1cc(CN2C[C@@H]3CC[C@H]2CN(C2Cc4ccccc4C2)C3)on1 | 36.79%
CCc1ccc(O)c(C(=O)N2CCCN(CC(=O)N(CC)CC)CC2)c1 | 46.3%
O=C(N[C@H]1CN(Cc2ccsc2)[C@@H]2CCCO[C@H]12)C1CC1 | -1.33%
CN(C)C(=O)c1ccccc1NC(=O)N[C@@H]1c2ccccc2C[C@@H]1O | 42.32%
Cc1cc(CN2CCC(c3cc(Cc4ccccc4)n[nH]3)CC2)[nH]n1 | -3.32%
Cc1cccc(N(CCC(N)=O)CC(=O)Nc2ccccc2)c1 | 50.31%
O=S1(=O)c2ccccc2C2(CCN(Cc3cccnc3)C2)N1CC1CC1 (stereo not given) | 30.39%
COCC(c1cccc(C(F)(F)F)c1)N(C)C(=O)c1cc(C)n[nH]1 (stereo not given) | 51.21%
